Results from PubChem BioAssay.
The source made the active and inactive calls.

Legend:
[1] = tested on: PRMT1 (protein arginine N-methyltransferase 1); test: small molecules binding arginine methyltransferase PRMT1 – biochemical, small-molecule microarray, 635 nm fluorescence, primary screen (AID 1088); conditions: higher = more signal;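 further: binding of Prmt1 protein to compounds spotted on small-molecule microarray slides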
[2] = growth effects on S. cerevisiae YJM789 – YJM789 clinical isolate, OD600, 24 h, basal, primary screen (AID 1089); conditions: higher = more signal, called active from +8 up or from −8 down;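 further: growth of clinical yeast isolate S. cerevisiae YJM 789 seeded 1000 cells per well; test concentration not given here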
[3] = S. pombe growth modifiers, basal conditions – strain 972, OD600, 24 h, no modulator, primary screen (AID 1090);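 further: basal condition with compound alone and no growth modifier present; test concentration not given here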; conditions: S. pombe 972 growth, higher = more signal, called active from +8 up or from −8 down
[4] = budding yeast growth modifiers under rapamycin – strain BY4716, OD600, 96 h, primary screen (AID 1091); further: test concentration not given here; conditions: S. cerevisiae BY4716 + rapamycin, higher = more signal, called active from +8 up or from −8 down
[5] = molecular target: Torsin-1A-interacting protein 2 (Homo sapiens) (UniProt Q8NFQ8); test: small molecules binding lysate-expressed LULL1 – cell lysate, human LULL1 lysate, 635/667 nm fluorescence, primary screen (AID 1092); conditions: small-molecule microarray, hLULL1 lysate binding, 635 nm fluorescence; higher = more signal;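 further: probe is lysate of COS7 cells overexpressing human LULL1; score merges per-feature 667 nm fluorescence with signal-to-noise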
[6] = optical density change of DRC41 E. coli – strain DRC41, OD650, 24 h, E. coli filamentation project, primary screen (AID 1093);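 further: MC1000 strain lacking acrAB efflux and sulA so SOS filamentation is blocked; test concentration not given here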; conditions: E. coli DRC41 growth, higher = more signal, called active from +8 up or from −8 down
[7] = probe aLefty2 binding to arrayed compounds – biochemical, biotinylated probe, 635/667 nm fluorescence, primary screen (AID 1094); conditions: small-molecule microarray, higher = more signal;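 further: score merges spot fluorescence near 667 nm with spot signal-to-noise ratio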
[8] = tested on: Noggin (protein binding on small-molecule microarray); test: small molecules binding Noggin protein – biochemical, 635/667 nm fluorescence, primary screen (AID 1095); conditions: 635 nm fluorescence, higher = more signal;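 further: score merges 667 nm feature fluorescence with signal to noise over triplicate slides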
[9] = molecular target: Neurogenic locus notch homolog protein 3 (Homo sapiens) (UniProt Q9UM47); test: small molecules binding NOTCH3 protein – biochemical, 635/667 nm fluorescence, primary screen (AID 1096); conditions: small-molecule microarray, 635 nm fluorescence, higher = more signal
[10] = probe aEGFR binding to arrayed compounds – biochemical, biotinylated probe, 635/667 nm fluorescence, primary screen (AID 1097); conditions: small-molecule microarray, higher = more signal;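 further: probe is a biotinylated anti-EGFR antibody binding compounds printed on slides; score combines fluorescence near 667 nm and signal to noise of each spot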
[11] = tested on: Plasmodium falciparum Sir2 (PF13_0152, Sir2A); test: Plasmodium falciparum Sir2A binding compounds – biochemical, small-molecule microarray, 635 nm fluorescence, primary screen (AID 1098); conditions: fluorescence 635 nm, higher = more signal;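 further: score merges spot fluorescence intensity with its signal-to-noise ratio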
[12] = probe aDKK1 binding to arrayed compounds – biochemical, biotinylated probe, 635/667 nm fluorescence, primary screen (AID 1099); conditions: small-molecule microarray, higher = more signal;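 further: score merges 667nm spot fluorescence with signal to noise across triplicate slides; reference of the scale not given here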
[13] = probe aCHRDL2 binding to arrayed compounds – biochemical, biotinylated probe, 635/667 nm fluorescence, primary screen (AID 1100); conditions: small-molecule microarray, higher = more signal
[14] = change in splice reporter luminescence, either direction, cell-based, HEK293, spliceosome inhibition project, primary screen (AID 1101); conditions: HEK293 splicing luciferase reporter, 24 h, higher = more signal, called active from +8 up or from −8 down;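 further: HEK293 cells carrying a splicing-competent luciferase reporter gene; test concentration not given here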
[15] = molecular target: Fibroblast growth factor 10 (Homo sapiens) (UniProt O15520); test: compounds binding fibroblast growth factor 10 – biochemical, small-molecule microarray, 635 nm fluorescence, primary screen (AID 1102); conditions: FGF10 binding, fluorescence 635 nm, higher = more signal
[16] = tested on: glycogen synthase kinase-3 (GSK3A per assay name; protocol says GSK3B); test: compounds binding glycogen synthase kinase-3 – biochemical, small-molecule microarray, 635 nm fluorescence, GSK3A, primary screen (AID 1103); conditions: fluorescence 635 nm, higher = more signal; further: the record names both GSK3A and GSK3B
[17] = molecular target: Epidermal growth factor receptor (Homo sapiens) (UniProt P00533); test: compounds binding epidermal growth factor receptor – biochemical, small-molecule microarray, 635 nm fluorescence, primary screen (AID 1104); conditions: EGFR binding, higher = more signal;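 further: score merges 667 nm emission intensity with spot signal to noise over triplicate slides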
[18] = molecular target: Follistatin-related protein 3 (Homo sapiens) (UniProt O95633); test: compounds binding follistatin-related protein 3 – biochemical, small-molecule microarray, 635 nm fluorescence, primary screen (AID 1105); conditions: FSTL3 binding, higher = more signal;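 further: score merges emission near 667 nm and signal to noise per printed spot across three slides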
[19] = molecular target: Dickkopf-related protein 1 (Homo sapiens) (UniProt O94907); test: small molecules binding DKK1 protein – biochemical, small-molecule microarray, 635 nm fluorescence scan, primary screen (AID 1106); conditions: higher = more signal;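 further: score merges emission near 667 nm with signal to noise over three replicate slides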
[20] = tested on: Inhibin beta A chain (activin A); test: small molecules binding activin A – biochemical, small-molecule microarray, 635 nm fluorescence scan, primary screen (AID 1107); conditions: INHBA, higher = more signal;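 further: mouse activin A protein probed at 4.33 µg/mL on printed slides; score merges bound-protein fluorescence near 667 nm with spot signal-to-noise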

Sequence of Torsin-1A-interacting protein 2 (Homo sapiens) (Q8NFQ8 whole entry, looked up): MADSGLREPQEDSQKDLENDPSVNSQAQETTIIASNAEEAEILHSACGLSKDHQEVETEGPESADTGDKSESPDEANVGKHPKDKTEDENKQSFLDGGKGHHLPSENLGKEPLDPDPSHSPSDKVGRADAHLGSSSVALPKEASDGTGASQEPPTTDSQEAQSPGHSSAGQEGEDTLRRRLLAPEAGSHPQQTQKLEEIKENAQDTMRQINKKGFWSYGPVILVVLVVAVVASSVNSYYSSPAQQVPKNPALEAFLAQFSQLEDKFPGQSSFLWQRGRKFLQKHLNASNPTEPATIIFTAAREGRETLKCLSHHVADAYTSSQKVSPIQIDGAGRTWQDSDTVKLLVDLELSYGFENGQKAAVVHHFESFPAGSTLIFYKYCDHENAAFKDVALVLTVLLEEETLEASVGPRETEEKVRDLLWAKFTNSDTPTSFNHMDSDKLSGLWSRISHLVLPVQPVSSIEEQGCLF
Sequence of Fibroblast growth factor 10 (Homo sapiens) (O15520 whole entry, looked up): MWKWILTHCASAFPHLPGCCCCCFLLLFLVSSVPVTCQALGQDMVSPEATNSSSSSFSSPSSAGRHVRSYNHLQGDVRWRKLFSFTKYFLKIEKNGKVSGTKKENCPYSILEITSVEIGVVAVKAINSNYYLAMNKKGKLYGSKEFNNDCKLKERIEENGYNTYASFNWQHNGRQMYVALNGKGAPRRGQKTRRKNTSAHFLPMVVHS
Sequence of Epidermal growth factor receptor (Homo sapiens) (P00533 whole entry, looked up): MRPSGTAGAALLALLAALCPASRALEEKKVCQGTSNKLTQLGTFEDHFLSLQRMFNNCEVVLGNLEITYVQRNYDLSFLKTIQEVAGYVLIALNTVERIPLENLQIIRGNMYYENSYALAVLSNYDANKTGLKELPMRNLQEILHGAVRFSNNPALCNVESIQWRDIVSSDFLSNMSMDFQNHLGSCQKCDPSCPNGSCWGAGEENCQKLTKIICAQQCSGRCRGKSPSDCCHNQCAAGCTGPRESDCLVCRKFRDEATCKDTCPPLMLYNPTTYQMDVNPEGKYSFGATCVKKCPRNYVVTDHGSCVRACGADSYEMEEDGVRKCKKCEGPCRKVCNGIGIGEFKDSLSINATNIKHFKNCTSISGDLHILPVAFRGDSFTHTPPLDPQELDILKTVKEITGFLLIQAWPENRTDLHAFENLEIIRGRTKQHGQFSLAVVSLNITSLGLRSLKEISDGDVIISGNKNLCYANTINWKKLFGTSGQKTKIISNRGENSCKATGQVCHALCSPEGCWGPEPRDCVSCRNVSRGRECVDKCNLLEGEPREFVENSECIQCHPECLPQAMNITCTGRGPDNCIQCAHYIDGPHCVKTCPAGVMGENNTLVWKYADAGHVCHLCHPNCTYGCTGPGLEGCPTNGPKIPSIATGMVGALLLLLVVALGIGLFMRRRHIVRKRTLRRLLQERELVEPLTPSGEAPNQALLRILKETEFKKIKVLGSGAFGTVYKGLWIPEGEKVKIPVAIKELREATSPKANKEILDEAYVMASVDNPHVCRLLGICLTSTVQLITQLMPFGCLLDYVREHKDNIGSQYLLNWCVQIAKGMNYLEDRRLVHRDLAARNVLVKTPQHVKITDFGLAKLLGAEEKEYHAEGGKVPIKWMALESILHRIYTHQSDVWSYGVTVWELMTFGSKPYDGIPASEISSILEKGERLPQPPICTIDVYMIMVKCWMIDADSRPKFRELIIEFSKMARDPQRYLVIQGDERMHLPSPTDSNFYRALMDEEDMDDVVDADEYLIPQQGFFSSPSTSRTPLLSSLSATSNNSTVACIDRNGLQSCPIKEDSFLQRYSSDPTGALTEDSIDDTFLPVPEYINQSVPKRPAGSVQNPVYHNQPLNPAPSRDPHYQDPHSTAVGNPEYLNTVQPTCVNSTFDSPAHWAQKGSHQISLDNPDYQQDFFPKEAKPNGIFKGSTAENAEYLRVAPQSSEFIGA
Sequence of Dickkopf-related protein 1 (Homo sapiens) (O94907 whole entry, looked up): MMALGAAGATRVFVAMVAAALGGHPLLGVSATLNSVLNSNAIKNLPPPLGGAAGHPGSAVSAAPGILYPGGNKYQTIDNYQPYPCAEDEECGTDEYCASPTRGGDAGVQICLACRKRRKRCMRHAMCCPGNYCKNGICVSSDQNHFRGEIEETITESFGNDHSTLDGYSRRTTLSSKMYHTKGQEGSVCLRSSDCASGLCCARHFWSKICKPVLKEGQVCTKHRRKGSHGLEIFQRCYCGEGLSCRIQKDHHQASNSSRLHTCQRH
Sequence of Neurogenic locus notch homolog protein 3 (Homo sapiens) (Q9UM47 whole entry, looked up): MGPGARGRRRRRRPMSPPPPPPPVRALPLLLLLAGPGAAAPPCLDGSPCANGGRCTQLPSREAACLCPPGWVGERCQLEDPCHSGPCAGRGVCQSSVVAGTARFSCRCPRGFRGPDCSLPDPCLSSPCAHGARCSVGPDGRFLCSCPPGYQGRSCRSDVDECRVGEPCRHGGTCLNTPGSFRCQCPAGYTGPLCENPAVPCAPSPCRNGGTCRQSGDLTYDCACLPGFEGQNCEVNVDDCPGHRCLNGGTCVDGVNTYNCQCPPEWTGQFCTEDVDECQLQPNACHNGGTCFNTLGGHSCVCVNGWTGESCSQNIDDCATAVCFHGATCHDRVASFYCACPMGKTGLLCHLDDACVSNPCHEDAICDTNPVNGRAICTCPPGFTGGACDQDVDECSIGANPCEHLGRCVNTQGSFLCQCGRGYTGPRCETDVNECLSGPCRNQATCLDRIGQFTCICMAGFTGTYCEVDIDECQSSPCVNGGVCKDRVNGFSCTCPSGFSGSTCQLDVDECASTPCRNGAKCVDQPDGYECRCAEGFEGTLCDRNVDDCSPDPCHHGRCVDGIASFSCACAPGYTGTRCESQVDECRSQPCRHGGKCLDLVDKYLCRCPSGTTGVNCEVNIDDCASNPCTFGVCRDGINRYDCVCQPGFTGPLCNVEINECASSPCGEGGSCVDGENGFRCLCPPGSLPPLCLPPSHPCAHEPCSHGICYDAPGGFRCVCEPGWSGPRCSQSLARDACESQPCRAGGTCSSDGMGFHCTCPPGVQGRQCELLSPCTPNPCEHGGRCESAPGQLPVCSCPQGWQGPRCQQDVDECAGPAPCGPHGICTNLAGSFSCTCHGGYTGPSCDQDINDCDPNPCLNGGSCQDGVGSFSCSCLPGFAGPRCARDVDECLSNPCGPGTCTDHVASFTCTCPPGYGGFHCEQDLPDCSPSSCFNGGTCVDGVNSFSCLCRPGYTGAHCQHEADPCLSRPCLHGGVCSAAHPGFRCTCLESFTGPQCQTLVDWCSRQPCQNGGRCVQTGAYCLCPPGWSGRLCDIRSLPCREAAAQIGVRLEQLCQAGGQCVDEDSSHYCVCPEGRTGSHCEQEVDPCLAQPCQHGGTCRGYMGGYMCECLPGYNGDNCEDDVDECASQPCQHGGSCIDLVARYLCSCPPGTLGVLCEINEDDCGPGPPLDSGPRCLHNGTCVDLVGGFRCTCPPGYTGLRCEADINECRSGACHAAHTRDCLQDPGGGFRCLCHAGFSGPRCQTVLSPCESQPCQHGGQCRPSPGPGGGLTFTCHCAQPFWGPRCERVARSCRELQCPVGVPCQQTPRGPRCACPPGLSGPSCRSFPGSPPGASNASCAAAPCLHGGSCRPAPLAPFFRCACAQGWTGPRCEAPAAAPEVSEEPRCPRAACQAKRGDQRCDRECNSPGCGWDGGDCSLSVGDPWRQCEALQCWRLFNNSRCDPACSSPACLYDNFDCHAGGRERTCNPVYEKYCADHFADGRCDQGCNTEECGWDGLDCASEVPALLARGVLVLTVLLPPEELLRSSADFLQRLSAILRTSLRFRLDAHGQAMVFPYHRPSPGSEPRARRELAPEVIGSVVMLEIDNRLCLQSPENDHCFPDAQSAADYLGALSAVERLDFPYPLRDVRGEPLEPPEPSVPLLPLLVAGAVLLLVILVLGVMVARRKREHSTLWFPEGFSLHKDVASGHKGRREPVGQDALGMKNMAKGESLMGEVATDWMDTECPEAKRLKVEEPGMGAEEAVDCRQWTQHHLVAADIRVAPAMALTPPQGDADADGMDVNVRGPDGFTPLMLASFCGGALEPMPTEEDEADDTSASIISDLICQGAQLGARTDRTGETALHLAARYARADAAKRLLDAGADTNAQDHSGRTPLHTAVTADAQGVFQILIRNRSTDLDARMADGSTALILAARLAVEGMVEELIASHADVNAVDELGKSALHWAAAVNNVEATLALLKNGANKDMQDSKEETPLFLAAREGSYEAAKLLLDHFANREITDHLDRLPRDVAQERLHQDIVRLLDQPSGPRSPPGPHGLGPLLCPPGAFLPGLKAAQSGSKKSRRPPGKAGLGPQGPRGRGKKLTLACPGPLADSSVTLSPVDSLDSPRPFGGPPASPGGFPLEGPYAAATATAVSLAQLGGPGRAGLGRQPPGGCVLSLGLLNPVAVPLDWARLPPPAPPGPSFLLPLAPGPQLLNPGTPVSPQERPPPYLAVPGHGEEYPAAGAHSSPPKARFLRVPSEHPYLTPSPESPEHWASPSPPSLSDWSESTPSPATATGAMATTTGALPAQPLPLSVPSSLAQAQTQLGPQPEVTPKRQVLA
Sequence of Follistatin-related protein 3 (Homo sapiens) (O95633 whole entry, looked up): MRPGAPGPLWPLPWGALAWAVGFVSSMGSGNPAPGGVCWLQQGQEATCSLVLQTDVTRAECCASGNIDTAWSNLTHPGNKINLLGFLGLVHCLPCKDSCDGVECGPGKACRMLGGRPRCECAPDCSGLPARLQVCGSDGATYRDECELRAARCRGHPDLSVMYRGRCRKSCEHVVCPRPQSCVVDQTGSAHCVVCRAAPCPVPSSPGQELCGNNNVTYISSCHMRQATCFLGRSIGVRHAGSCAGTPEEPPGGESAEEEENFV

| SMILES | composite z-score [1] | z-score [2] | z-score [3] | z-score [4] | composite z-score [5] | z-score [6] | composite z-score [7] | composite z-score [8] | composite z-score [9] | composite z-score [10] | composite z-score [11] | composite z-score [12] | composite z-score [13] | z-score [14] | composite z-score [15] | composite z-score [16] | composite z-score [17] | composite z-score [18] | composite z-score [19] | composite z-score [20] |
| --- | --- | --- | --- | --- | --- | --- | --- | --- | --- | --- | --- | --- | --- | --- | --- | --- | --- | --- | --- | --- |
| CCCCC(=C=CC[C@@H](O)c1ccccc1OCCO)C[C@@H](O)c1ccccn1 | 1.35 | 0.0466 (inactive) | -0.314 (inactive) | -1.14 (inactive) | 2.3 | 0.0399 (inactive) | -0.119 | 0.191 | 0.311 | -0.0238 | 1.55 | -0.124 | -0.167 | -0.0777 (inactive) | 0.473 | -0.644 | 0.125 | 0.143 | 0.141 | 0.624 |
| C=C(/C=C\CNS(=O)(=O)c1ccc(C)cc1)[C@H](O)[C@H]1CCCN1S(=O)(=O)c1ccccc1[N+](=O)[O-] | -0.196 | 1.89 (inactive) | 1.09 (inactive) | 35.1 (active) | 0.782 | 0.753 (inactive) | -0.139 | 0.177 | 0.221 | -0.0567 | 0.0251 | -0.142 | -0.55 | -0.465 (inactive) | 0.598 | 0.215 | 0.629 | 0.122 | 0.524 | 0.509 |
| CCCC1(C(=O)OC)C=C2C(=C(C(C)C)C(=O)C2C)CN1 (stereo not given) | -1.32 | 0.128 (inactive) | 0.0695 (inactive) | 0.767 (inactive) | 0.268 | -1.24 (inactive) | 0.115 | -0.797 | -0.493 | -0.146 | -0.129 | 0.759 | 0.813 | 1.44 (inactive) | -0.474 | -1.63 | -0.648 | -0.911 | -0.724 | 1.17 |
| COCCCNC(=O)[C@@]1(c2ccc([N+](=O)[O-])cc2)CC(=O)N(C2CCCCC2)[C@@H]1c1ccc(CO)cc1I | 1.54 | -0.307 (inactive) | -0.314 (inactive) | -0.0938 (inactive) | 0.83 | 0.556 (inactive) | 0.0561 | 0.39 | 0.0429 | -0.0967 | 1.62 | 0.0269 | 0.64 | -1.1 (inactive) | 0.453 | 1.16 | -0.323 | 0.102 | -0.582 | 0.717 |
| CN1C2C=C(c3ccc(CO)cc3)C(C3C(=O)N(C(N)=O)C(=O)C32)C1C1CC1 (stereo not given) | 0.132 | -1.07 (inactive) | -0.257 (inactive) | 1.2 (inactive) | -0.0967 | 0.214 (inactive) | -0.178 | -0.4 | -0.607 | -0.201 | 0.261 | -0.202 | 0.0427 | 0.0567 (inactive) | -0.241 | -0.32 | -0.127 | -0.722 | -0.188 | -0.586 |
| COC(=O)C1=CC(c2ccc(CO)cc2)=CC(C2CC2)N(Cc2cc3c(cc2Br)OCO3)C=C1C(=O)OC (stereo not given) | 1.54 | -0.644 (inactive) | -2.47 (inactive) | -2.01 (inactive) | 2.87 | 0.841 (inactive) | 0.479 | 0.092 | 1.11 | 0.46 | 1.66 | 0.706 | 0.844 | 1.17 (inactive) | 1.18 | 1.29 | 0.737 | 0.89 | 0.157 | 0.836 |
| CN1C(=O)C2C=CC(C(O)COCc3ccccc3)N(Nc3ccc([N+](=O)[O-])cc3[N+](=O)[O-])C2C1=O (stereo not given) | 0.332 | 0.629 (inactive) | -1.58 (inactive) | 0.308 (inactive) | 1.78 | -0.278 (inactive) | 0.229 | -0.39 | -0.282 | -0.146 | 0.111 | 0.753 | 0.888 | 0.806 (inactive) | -0.0198 | -0.443 | -1.04 | -0.381 | -0.82 | 1.13 |
| Cc1ccc(S[C@]2(C(=O)NC(C)C)CC(=O)N(Cc3ccccc3)[C@@H]2c2ccc(CO)cc2)cc1 | -0.251 | -1.58 (inactive) | 0.433 (inactive) | -0.632 (inactive) | 0.228 | 1.31 (inactive) | -0.0593 | -0.371 | -0.312 | -0.18 | 0.0089 | 0.108 | 0.915 | -0.538 (inactive) | -1.18 | -1.34 | -1.01 | -0.363 | -1.51 | 0.159 |
| C=CCOC(=O)[C@@H]1[C@H]2C(=O)O[C@H](c3ccccc3)[C@H](c3ccccc3)N2[C@H](c2ccc(OCCOC(=O)[C@@H]3C[C@@H]4C(=O)N[C@@H](CC(C)C)C(=O)N4[C@@H]3c3ccc(O)cc3)cc2)[C@@]12C(=O)Nc1ccc(I)cc12 | 1.56 | -0.677 (inactive) | 1.63 (inactive) | 18.2 (active) | 1.82 | 1.16 (inactive) | -0.0321 | 1.69 | 1.08 | 0.105 | 1.03 | -0.228 | -0.355 | -0.771 (inactive) | 1.37 | 1.28 | 0.817 | 1.42 | 1.14 | 0.79 |
